The structures appear in SMILES notation. Where a name gives a salt, the structure may show the parent alone. Unmarked numbers belong to inactive results.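 The calls were made as follows: active = AUC significantly below DMSO controls by Student t-fit with adjusted P under 0.01; inactive = not significantly reduced.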

For the assay, the system named is Haemophilus parainfluenzae. The experiment in a line: growth AUC normalised to DMSO control (fraction of control); higher = less growth inhibition, active = hit call of the paper. Particulars: 20 µM. The procedure, abridged:
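Pathogens were passaged twice under anaerobic conditions, then inoculated into pre-reduced mGAM plates at a starting OD578 of 0.01, with compound at 20 μM and 1% DMSO, and sealed with breathable membranes. For Haemophilus parainfluenzae, the medium was supplemented with hemin and NAD. OD578 was read every hour for 24 h in three biological replicates. Growth-curve AUC was calculated by the trapezoidal rule up to the exponential-to-stationary transition and normalised to DMSO controls on the same plate.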
For `CNNCc1ccc(C(=O)NC(C)C)cc1` [Procarbazine hydrochloride], the “growth AUC normalised to DMSO control” value was 0.995.

With `CC(=O)OCC(=O)[C@@]1(O)[C@H](C)C[C@H]2[C@@H]3CCC4=CC(=O)C=C[C@]4(C)[C@@]3(F)[C@@H](O)C[C@@]21C` [Dexamethasone acetate], the “growth AUC normalised to DMSO control” value is 1.03.

Turning to `CC1=C(/C=C/C(C)=C/C=C/C(C)=C/C(=O)O)C(C)(C)CCC1` [Retinoic acid], the “growth AUC normalised to DMSO control” value is 0.995.

Turning to `CCn1cc(C(=O)O)c(=O)c2cc(F)c(N3CCN(C)CC3)cc21` [Pefloxacin], the “growth AUC normalised to DMSO control” value was 0.0557 (active).

As to `CC(C)NNC(=O)c1ccncc1` [Iproniazide phosphate], the “growth AUC normalised to DMSO control” value was 1.04.

Turning to `CCCCc1cc2ccccc2c(OCCN(C)C)n1` [Dimethisoquin hydrochloride], the “growth AUC normalised to DMSO control” value is 0.97.

As to `NC(=O)N1c2ccccc2C=Cc2ccccc21` [Carbamazepine], the “growth AUC normalised to DMSO control” value is 0.989.

Regarding `C=CC(N)CCC(=O)O` (centres undefined) [Vigabatrin hydrochloride], the “growth AUC normalised to DMSO control” value was 1.02.

Turning to `COc1cc2ncnc(Nc3ccc(F)c(Cl)c3)c2cc1OCCCN1CCOCC1` [Gefitinib], the “growth AUC normalised to DMSO control” value is 0.971.

As to `O=C(OCCOCCO)c1ccccc1Nc1cccc(C(F)(F)F)c1` [Etofenamate], the “growth AUC normalised to DMSO control” value was 0.992.

As to `CCN(CC)CCc1nc(-c2ccccc2)no1` [Oxolamine citrate salt], the “growth AUC normalised to DMSO control” value was 1.05.

Turning to `CCOC(=O)c1ccc(N)cc1` [Benzocaine], the “growth AUC normalised to DMSO control” value was 1.02.

`CNS(=O)(=O)Cc1ccc2[nH]cc(CCN(C)C)c2c1` [Sumatriptan succinate]: the “growth AUC normalised to DMSO control” value is 0.984.

As for `N=C(N)NCc1cccc(I)c1` [Iobenguane sulfate], the “growth AUC normalised to DMSO control” value was 1.02.

For the compound `O=C(Nc1cccc2c(=O)cc(-c3nnn[nH]3)oc12)c1ccc(OCCCCc2ccccc2)cc1` [Pranlukast], the “growth AUC normalised to DMSO control” value is 0.996.

Consider `Nc1ccc(S(N)(=O)=O)cc1` [Sulfanilamide], for which the “growth AUC normalised to DMSO control” value was 0.997.

Consider `Cn1c(=O)c2c(ncn2CCO)n(C)c1=O` [Etofylline], for which the “growth AUC normalised to DMSO control” value was 1.02.

Turning to `O=c1[nH]c(=O)n([C@H]2C[C@H](O)[C@@H](CO)O2)cc1I` [Idoxuridine], the “growth AUC normalised to DMSO control” value is 0.942.

On to `O=C(O)Cc1ccccc1Nc1c(Cl)cccc1Cl` [Diclofenac sodium], for which the “growth AUC normalised to DMSO control” value was 0.936.

Take `COCCCC/C(=N\OCCN)c1ccc(C(F)(F)F)cc1` [Fluvoxamine maleate]: the “growth AUC normalised to DMSO control” value is 0.981.

Regarding `CN(C)CCC(c1ccc(Br)cc1)c1ccccn1` (centres undefined) [Brompheniramine maleate], the “growth AUC normalised to DMSO control” value is 1.04.

As to `CCN1CCCC1CNC(=O)c1cc(S(=O)(=O)CC)c(N)cc1OC` (centres undefined) [Amisulpride], the “growth AUC normalised to DMSO control” value was 0.997.

As for `COc1ccc(C(Cl)=C(c2ccc(OC)cc2)c2ccc(OC)cc2)cc1` [Chlorotrianisene], the “growth AUC normalised to DMSO control” value was 0.951.

In the case of `Cc1ncc([N+](=O)[O-])n1CCO` [Metronidazole], the “growth AUC normalised to DMSO control” value was 0.906.

For the compound `C[C@H]1[C@H](NC(=O)/C(=N\OC(C)(C)C(=O)O)c2csc(N)n2)C(=O)N1S(=O)(=O)O` [Aztreonam], the “growth AUC normalised to DMSO control” value is 0.0582 (active).

For the compound `CC(C)NCC(O)COc1ccc(COCCOC(C)C)cc1` (centres undefined) [Bisoprolol hemifumarate], the “growth AUC normalised to DMSO control” value was 1.13.

On to `COc1ccc([C@@H]2CC(=O)c3c(O)cc(O[C@@H]4O[C@H](CO[C@@H]5O[C@@H](C)[C@H](O)[C@@H](O)[C@H]5O)[C@@H](O)[C@H](O)[C@H]4O)cc3O2)cc1O` [Hesperidin], for which the “growth AUC normalised to DMSO control” value was 1.07.

Take `O=C(CCCN1CCC(O)(c2ccc(Br)cc2)CC1)c1ccc(F)cc1` [Bromperidol]: the “growth AUC normalised to DMSO control” value was 1.02.

With `N=C(N)NC(=N)NCCc1ccccc1` [Phenformin hydrochloride], the “growth AUC normalised to DMSO control” value was 1.04.

With `CC(=O)Oc1cc(C(C)C)c(OCCN(C)C)cc1C` [Moxisylyte hydrochoride], the “growth AUC normalised to DMSO control” value is 0.995.

On to `Cc1onc(-c2ccccc2)c1C(=O)N[C@@H]1C(=O)N2[C@@H]1SC(C)(C)[C@@H]2C(=O)O` [Oxacillin sodium], for which the “growth AUC normalised to DMSO control” value was 0.928.

Regarding `O=C(COc1ccc(Cl)cc1)N1CCN(Cc2ccc3c(c2)OCO3)CC1` [Fipexide hydrochloride], the “growth AUC normalised to DMSO control” value is 0.836.

As for `NC[C@H]1CC[C@H](C(=O)O)CC1` [Tranexamic acid], the “growth AUC normalised to DMSO control” value is 1.04.

As to `CC(=O)OCC1=C(C(=O)O)N2C(=O)[C@@H](NC(=O)Cc3cccs3)[C@H]2SC1` [Cephalothin sodium salt], the “growth AUC normalised to DMSO control” value was 0.0326 (active).

With `C[C@]12C[C@H](O)[C@H]3[C@@H](CCC4=CC(=O)CC[C@@]43C)[C@@H]1CC[C@@H]2C(=O)CO` [Corticosterone], the “growth AUC normalised to DMSO control” value was 0.962.

On to `CC(=O)NC[C@H]1CN(c2ccc(N3CCOCC3)c(F)c2)C(=O)O1` [Linezolid], for which the “growth AUC normalised to DMSO control” value was 0.582 (active).

For the compound `O=C(O)c1ccccc1C(=O)Nc1ccc(S(=O)(=O)Nc2nccs2)cc1` [Phthalylsulfathiazole], the “growth AUC normalised to DMSO control” value is 1.

For `CN1CCN(C(c2ccccc2)c2ccccc2)CC1` [Cyclizine hydrochloride], the “growth AUC normalised to DMSO control” value is 0.995.

For `NC(=O)N/N=C/c1ccc([N+](=O)[O-])o1` [Nitrofural], the “growth AUC normalised to DMSO control” value was 0.465 (active).

For the origin of these results see the supplement of paper PMC12350171.
